Measured values from ChEMBL document CHEMBL1961873, “Compounds: GSK PKIS; Assays: Nanosyn kinase panel” (2012).
Where “and” joins values, the source holds several entries; their conditions need not be identical. Identical values can stand only once.

How the values were obtained:
[1] = biological target: T1, Tyrosine-protein kinase ITK/TSK (Homo sapiens) (UniProt Q08881); conditions: at 1 µM;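 note: values are mean percent inhibition of ITK from the GSK PKIS screen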
T1 sequence (whole entry): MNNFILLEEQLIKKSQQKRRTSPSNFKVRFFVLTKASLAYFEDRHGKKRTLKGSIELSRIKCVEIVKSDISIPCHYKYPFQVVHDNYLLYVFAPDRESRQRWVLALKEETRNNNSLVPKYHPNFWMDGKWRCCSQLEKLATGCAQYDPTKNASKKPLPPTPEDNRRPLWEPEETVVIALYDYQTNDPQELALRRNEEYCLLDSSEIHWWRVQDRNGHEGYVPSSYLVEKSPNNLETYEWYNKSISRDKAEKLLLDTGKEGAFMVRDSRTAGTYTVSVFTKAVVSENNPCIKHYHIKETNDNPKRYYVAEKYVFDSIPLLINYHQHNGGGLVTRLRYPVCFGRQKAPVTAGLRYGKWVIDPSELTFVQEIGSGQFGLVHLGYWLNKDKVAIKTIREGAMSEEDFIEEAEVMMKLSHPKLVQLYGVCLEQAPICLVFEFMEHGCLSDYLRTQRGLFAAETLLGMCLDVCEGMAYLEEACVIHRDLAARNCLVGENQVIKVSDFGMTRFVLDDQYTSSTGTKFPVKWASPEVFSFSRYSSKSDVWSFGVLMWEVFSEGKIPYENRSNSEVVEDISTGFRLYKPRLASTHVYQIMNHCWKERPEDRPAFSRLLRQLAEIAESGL

[2] = biological target: Tyrosine-protein kinase JAK1 (Homo sapiens) (UniProt P23458); conditions: at 0.1 µM
Tyrosine-protein kinase JAK1 (Homo sapiens), sequence (P23458 whole entry): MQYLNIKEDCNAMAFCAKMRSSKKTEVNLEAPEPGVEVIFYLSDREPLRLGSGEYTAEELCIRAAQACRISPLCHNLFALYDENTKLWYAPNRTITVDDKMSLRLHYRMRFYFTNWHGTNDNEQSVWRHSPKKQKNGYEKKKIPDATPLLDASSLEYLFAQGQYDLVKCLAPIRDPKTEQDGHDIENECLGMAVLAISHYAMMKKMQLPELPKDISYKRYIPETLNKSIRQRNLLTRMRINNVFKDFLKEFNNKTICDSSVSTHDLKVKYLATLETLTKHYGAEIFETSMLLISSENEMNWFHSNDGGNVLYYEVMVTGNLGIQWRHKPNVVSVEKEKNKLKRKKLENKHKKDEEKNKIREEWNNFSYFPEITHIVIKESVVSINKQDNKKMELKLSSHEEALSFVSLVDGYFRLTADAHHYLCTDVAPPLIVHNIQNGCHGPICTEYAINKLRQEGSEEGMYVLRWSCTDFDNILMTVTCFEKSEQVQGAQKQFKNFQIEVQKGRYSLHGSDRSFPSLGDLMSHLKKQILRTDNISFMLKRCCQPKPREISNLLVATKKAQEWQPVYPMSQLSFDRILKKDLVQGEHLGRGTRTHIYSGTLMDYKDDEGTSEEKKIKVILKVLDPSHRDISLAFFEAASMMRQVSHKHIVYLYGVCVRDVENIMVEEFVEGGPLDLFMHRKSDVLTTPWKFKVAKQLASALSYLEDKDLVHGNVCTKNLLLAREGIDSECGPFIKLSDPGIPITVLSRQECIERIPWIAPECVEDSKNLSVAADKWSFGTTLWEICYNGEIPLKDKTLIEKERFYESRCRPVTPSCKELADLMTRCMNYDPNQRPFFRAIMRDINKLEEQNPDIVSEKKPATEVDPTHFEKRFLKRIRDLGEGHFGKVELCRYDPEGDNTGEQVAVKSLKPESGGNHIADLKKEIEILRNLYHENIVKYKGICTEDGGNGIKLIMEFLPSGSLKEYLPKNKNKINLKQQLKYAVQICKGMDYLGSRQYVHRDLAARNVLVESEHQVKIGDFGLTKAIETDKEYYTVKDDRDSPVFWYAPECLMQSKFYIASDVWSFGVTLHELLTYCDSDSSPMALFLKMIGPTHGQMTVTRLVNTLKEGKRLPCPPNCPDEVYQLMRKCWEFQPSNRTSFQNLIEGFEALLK

[3] = biological target: Tyrosine-protein kinase JAK1 (Homo sapiens) (UniProt P23458); conditions: at 1 µM
[4] = biological target: Tyrosine-protein kinase JAK2 (Homo sapiens) (UniProt O60674); conditions: at 0.1 µM
[5] = biological target: Tyrosine-protein kinase JAK2 (Homo sapiens) (UniProt O60674); conditions: at 1 µM
[6] = biological target: T2, Tyrosine-protein kinase JAK3 (Homo sapiens) (UniProt P52333); conditions: at 0.1 µM
T2 sequence (whole entry): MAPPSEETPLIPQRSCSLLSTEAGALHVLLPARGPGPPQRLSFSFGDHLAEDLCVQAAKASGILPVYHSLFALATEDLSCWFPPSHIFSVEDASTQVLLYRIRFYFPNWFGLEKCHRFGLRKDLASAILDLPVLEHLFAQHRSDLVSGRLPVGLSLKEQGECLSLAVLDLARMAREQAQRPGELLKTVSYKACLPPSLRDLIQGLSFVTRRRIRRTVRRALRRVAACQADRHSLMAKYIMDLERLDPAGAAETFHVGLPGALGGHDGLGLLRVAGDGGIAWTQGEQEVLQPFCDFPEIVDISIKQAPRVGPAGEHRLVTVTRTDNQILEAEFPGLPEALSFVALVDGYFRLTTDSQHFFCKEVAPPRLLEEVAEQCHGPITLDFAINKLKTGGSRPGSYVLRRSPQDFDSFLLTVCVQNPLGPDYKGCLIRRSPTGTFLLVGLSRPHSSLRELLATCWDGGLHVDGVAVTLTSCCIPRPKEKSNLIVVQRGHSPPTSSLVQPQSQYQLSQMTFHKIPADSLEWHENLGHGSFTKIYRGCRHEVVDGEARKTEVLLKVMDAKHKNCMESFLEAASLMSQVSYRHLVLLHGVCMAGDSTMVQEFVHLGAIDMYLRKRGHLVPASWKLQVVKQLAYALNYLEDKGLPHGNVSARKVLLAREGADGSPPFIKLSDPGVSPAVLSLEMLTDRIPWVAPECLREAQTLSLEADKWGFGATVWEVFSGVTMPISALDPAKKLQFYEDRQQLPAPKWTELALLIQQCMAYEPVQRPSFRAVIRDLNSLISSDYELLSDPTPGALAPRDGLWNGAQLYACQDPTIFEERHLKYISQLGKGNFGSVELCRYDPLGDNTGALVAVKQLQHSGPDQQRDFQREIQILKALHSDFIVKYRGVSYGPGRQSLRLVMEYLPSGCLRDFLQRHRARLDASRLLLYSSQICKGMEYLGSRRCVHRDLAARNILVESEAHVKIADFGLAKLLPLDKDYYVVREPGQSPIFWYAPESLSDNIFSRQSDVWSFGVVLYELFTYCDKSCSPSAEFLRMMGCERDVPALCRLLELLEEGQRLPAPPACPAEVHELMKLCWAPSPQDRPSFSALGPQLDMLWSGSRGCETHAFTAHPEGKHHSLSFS

[7] = biological target: T2, Tyrosine-protein kinase JAK3 (Homo sapiens); conditions: at 1 µM
[8] = biological target: Vascular endothelial growth factor receptor 2 (Homo sapiens) (UniProt P35968); conditions: at 0.1 µM
Vascular endothelial growth factor receptor 2 (Homo sapiens), sequence (P35968 whole entry): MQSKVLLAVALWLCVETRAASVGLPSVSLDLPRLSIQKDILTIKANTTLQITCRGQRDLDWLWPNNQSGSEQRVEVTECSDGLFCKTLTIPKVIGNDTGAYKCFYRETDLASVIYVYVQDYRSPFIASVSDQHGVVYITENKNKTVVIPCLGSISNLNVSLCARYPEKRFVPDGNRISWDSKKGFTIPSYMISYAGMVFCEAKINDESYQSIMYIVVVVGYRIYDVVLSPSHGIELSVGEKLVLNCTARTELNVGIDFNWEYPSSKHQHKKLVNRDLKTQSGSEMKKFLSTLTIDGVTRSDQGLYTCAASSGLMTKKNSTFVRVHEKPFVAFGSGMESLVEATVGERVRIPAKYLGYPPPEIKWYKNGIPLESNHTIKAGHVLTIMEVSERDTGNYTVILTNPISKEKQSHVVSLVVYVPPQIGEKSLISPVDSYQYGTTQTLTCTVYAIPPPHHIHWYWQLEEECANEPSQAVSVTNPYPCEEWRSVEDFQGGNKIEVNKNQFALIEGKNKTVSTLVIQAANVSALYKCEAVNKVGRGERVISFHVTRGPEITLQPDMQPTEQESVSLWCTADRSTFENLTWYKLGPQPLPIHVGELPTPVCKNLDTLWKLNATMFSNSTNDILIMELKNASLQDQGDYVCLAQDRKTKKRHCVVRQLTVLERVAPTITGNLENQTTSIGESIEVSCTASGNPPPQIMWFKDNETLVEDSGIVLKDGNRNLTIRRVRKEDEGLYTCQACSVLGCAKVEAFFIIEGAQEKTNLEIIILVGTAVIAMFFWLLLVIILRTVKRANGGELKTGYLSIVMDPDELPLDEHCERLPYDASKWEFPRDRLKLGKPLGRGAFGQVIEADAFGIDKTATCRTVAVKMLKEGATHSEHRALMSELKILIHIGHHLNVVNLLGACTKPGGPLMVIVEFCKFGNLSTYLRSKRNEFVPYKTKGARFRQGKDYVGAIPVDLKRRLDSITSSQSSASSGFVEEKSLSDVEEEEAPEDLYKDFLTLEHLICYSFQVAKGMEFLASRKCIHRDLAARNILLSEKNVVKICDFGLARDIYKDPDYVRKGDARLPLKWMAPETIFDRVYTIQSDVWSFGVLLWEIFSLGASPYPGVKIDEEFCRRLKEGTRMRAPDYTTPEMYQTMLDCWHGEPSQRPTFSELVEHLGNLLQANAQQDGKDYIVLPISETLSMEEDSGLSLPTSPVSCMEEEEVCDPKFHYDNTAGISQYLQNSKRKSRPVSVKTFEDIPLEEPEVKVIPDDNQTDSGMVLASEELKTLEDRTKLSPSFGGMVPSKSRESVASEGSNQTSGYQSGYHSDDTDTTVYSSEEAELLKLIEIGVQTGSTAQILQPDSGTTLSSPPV

[9] = biological target: Vascular endothelial growth factor receptor 2 (Homo sapiens) (UniProt P35968); conditions: at 1 µM
[10] = biological target: Mast/stem cell growth factor receptor Kit (Homo sapiens) (UniProt P10721); conditions: at 0.1 µM
Mast/stem cell growth factor receptor Kit (Homo sapiens), sequence (P10721 whole entry): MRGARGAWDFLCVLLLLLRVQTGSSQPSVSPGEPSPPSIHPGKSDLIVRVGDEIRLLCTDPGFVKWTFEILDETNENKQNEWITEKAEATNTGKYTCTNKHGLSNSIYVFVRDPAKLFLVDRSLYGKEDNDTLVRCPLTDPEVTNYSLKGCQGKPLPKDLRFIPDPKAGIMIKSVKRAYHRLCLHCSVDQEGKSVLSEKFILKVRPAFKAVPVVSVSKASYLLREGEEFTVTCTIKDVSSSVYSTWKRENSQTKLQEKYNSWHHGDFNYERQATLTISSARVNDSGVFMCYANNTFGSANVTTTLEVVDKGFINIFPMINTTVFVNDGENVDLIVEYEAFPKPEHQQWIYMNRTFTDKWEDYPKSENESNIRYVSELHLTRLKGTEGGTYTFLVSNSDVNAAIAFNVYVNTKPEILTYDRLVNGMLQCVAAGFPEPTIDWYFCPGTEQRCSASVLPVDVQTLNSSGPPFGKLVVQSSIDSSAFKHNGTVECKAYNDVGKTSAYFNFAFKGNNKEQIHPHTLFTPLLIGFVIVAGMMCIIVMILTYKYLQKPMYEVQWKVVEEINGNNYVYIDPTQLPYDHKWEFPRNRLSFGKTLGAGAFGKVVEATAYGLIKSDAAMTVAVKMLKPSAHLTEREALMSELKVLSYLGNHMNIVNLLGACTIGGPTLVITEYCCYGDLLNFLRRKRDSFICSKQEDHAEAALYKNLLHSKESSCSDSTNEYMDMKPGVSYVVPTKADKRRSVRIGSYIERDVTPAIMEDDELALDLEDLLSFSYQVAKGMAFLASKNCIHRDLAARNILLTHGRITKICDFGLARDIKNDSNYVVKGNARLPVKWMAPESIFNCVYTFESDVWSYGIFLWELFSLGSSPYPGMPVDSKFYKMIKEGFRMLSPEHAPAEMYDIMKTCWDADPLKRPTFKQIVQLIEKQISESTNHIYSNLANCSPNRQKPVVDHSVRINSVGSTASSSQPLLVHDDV

[11] = biological target: Mast/stem cell growth factor receptor Kit (Homo sapiens) (UniProt P10721); conditions: at 1 µM
[12] = test system: Mast/stem cell growth factor receptor Kit (Homo sapiens), P10721 [D816V]; conditions: at 0.1 µM
Mast/stem cell growth factor receptor Kit (Homo sapiens), P10721 [D816V], sequence (P10721 whole entry D816V): as the sequence (P10721 whole entry) above, with D816V counted along it

[13] = test system: Mast/stem cell growth factor receptor Kit (Homo sapiens), P10721 [D816V]; conditions: at 1 µM
[14] = test system: Mast/stem cell growth factor receptor Kit (Homo sapiens), P10721 [T670I]; conditions: at 0.1 µM
Mast/stem cell growth factor receptor Kit (Homo sapiens), P10721 [T670I], sequence (P10721 whole entry T670I): as the sequence (P10721 whole entry) above, with T670I counted along it

[15] = test system: Mast/stem cell growth factor receptor Kit (Homo sapiens), P10721 [T670I]; conditions: at 1 µM
[16] = test system: Mast/stem cell growth factor receptor Kit (Homo sapiens), P10721 [V560G]; conditions: at 0.1 µM
Mast/stem cell growth factor receptor Kit (Homo sapiens), P10721 [V560G], sequence (P10721 whole entry V560G): as the sequence (P10721 whole entry) above, with V560G counted along it

[17] = test system: Mast/stem cell growth factor receptor Kit (Homo sapiens), P10721 [V560G]; conditions: at 1 µM
[18] = biological target: Tyrosine-protein kinase Lck (Homo sapiens) (UniProt P06239); conditions: at 0.1 µM
Tyrosine-protein kinase Lck (Homo sapiens), sequence (P06239 2-509 limits assumed): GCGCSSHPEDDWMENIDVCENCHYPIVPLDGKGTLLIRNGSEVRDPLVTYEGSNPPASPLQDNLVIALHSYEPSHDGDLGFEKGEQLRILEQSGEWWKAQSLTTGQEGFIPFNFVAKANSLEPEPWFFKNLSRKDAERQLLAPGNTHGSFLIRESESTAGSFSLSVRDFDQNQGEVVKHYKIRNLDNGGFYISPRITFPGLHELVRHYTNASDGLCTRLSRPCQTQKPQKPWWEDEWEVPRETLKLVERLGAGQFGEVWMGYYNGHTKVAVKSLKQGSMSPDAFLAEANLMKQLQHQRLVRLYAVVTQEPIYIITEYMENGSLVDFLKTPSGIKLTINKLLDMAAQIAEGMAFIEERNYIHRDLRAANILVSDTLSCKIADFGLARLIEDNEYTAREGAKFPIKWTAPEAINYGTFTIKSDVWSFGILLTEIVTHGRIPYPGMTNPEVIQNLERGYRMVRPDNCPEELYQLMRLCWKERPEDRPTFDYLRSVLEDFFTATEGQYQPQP

[19] = biological target: Tyrosine-protein kinase Lck (Homo sapiens) (UniProt P06239); conditions: at 1 µM
[20] = biological target: Leukocyte tyrosine kinase receptor (Homo sapiens) (UniProt P29376); conditions: at 0.1 µM
Leukocyte tyrosine kinase receptor (Homo sapiens), sequence (P29376 whole entry): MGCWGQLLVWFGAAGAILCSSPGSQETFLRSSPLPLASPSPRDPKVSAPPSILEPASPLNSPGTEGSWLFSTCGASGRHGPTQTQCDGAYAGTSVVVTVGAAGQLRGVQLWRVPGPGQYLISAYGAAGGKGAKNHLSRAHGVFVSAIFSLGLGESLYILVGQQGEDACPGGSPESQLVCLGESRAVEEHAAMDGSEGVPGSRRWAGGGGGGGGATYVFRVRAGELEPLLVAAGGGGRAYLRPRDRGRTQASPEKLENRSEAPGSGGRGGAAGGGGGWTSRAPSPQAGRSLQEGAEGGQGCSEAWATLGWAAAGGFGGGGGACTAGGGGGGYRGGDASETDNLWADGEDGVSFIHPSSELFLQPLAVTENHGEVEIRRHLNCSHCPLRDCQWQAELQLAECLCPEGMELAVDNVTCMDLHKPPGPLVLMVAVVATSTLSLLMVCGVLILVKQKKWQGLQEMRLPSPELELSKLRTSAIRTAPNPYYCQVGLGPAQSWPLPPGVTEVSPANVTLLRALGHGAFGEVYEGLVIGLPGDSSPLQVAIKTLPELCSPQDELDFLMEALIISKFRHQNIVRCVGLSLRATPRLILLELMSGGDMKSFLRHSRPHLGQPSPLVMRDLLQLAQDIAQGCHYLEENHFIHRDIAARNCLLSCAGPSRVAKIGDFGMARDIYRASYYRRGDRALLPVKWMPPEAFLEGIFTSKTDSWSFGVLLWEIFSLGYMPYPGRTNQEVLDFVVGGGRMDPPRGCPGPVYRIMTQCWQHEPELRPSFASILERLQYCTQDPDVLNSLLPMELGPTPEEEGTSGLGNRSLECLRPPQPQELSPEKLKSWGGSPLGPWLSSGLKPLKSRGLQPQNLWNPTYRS

Row | Compound | inhibition [1] | inhibition [2] | inhibition [3] | inhibition [4] | inhibition [5] | inhibition [6] | inhibition [7] | inhibition [8] | inhibition [9] | inhibition [10] | inhibition [11] | inhibition [12] | inhibition [13] | inhibition [14] | inhibition [15] | inhibition [16] | inhibition [17] | inhibition [18] | inhibition [19] | inhibition [20]
1 | COc1cc(N2CCN(C(C)C)CC2)ccc1Nc1nc(Nc2cccc(F)c2C(=O)O)c2cc[nH]c2n1 | 5.92% | 4.17% | 8.87% | 6.66% | 2.37% | -1.39% | 0.51% | 4.67% | 6.45% | 2.86% | 8.76% | 3.82% | 3.22% | 2.33% | 3.08% | -0.92% | 0.71% | 1.92% | 2.86% | 66.4%
2 | CCOc1ccc2c(-c3ccnc(Nc4cc(OC)cc(C(F)(F)F)c4)n3)cnn2n1 | 1.63% | -2.13% | 6.23% | 1.22% | 5.38% | 0.66% | 9.24% | 4.19% | 19.1% | 7.32% | 56.5% | -2.22% | 2.86% | 1.55% | 14.5% | 2.02% | 5.97% | 1.12% | 4.52% | 0.61%
3 | OCCCNc1nccc(-c2c(-c3ccc(F)cc3)nn3cc(C(F)(F)F)ccc23)n1 | 0.19% | -0.95% | -4.2% | 1.8% | 0.99% | 0.08% | 1.33% | 4.84% | 6.21% | 3.28% | 8.99% | 1.58% | 0.33% | -0.18% | 0.98% | -1.46% | -0.39% | 1.91% | 5.83% | 3.02%
4 | Cc1c2ccc(N(C)c3ccnc(Nc4cccc(S(N)(=O)=O)c4)n3)cc2nn1C | 2.14% | 1.56% | 9.69% | 2.02% | 6.46% | -4.75% | 0.05% | 76.4% | 73% | 92.6% | 98% | 2.85% | 5.89% | 22% | 81.1% | 69.9% | 80.3% | 20.3% | 66.6% | 4.98%
5 | c1cnn2ncc(-c3ccnc(NCCCN4CCOCC4)n3)c2c1 | 0.08% | 2.8% | 4.8% | 2.27% | 1.4% | -1.85% | -2.75% | 5.58% | 6.83% | 5.59% | 5.88% | 6.89% | 4.06% | 9.96% | 3.97% | -0.98% | -1.13% | 1.55% | 1.64% | 2.87%
6 | CCCNc1cccc(-n2ncc3c(N/N=C/c4ccncc4)ncnc32)c1 | 10.8% | 6.59% | 11.7% | 0.82% | 14.7% | -1.09% | 8.21% | 17.3% | 64.9% | 2.4% | 23.7% | -0.57% | 9.89% | 1.36% | 5.45% | 7.17% | 13.4% | 23.1% | 68.3% | 1.2%
7 | NS(=O)(=O)c1cccc(N/C=C2\C(=O)Nc3ccccc32)c1 | 3.54% | 2.83% | 6.08% | 1.37% | 2.13% | -2% | 0.9% | 9.08% | 35.3% | 16.4% | 63.9% | 3.62% | 2.43% | 6.57% | 45.2% | -0.34% | 8.83% | 2.31% | 6.78% | 3.74%
8 | Cc1cc(O)cc(C)c1/C=C/c1cncc(C(=O)OC(C)(C)C)c1 | 2.71% | 1.99% | 7.09% | 1.65% | 3.69% | 0.72% | 6.16% | 4.17% | 6% | 38.3% | 85.7% | 1.84% | -1.16% | 4.32% | 2.87% | 2.94% | 18.4% | 4.23% | 26.8% | 2.71%
9 | O=C(O[C@H]1CN[C@H](C#Cc2cc3ncnc(Nc4ccc5c(ccn5Cc5cc(F)ccc5F)c4)c3s2)C1)N1CCOCC1 | 2.55% | 5.05% | 1.68% | 1.8% | 1.6% | -1.37% | 0.4% | 3.78% | 10.6% | 2.29% | 2.34% | 3.87% | 3.82% | 3.88% | 2.88% | -0.88% | -2.32% | 2.27% | 4.87% | 5.27%
10 | COc1cc2c(cc1Nc1nc(Nc3cccc(F)c3C(N)=O)c3cc[nH]c3n1)N(C(=O)CN1CCN(C(C)C)CC1)CC2 | 4.16% | -0.19% | -3.81% | 0.65% | 2.21% | 0.64% | 6.68% | 0.99% | 9.98% | -1.31% | 1.51% | -0.69% | 0.07% | -0.28% | -0.5% | -3.41% | -2.31% | 2.47% | 0.75% | 27.6%
11 | Fc1ccc(Nc2nccc(-c3c(-c4ccc(C(F)(F)F)cc4)nn4ncccc34)n2)cc1F | 2.42% | 2.03% | 0.13% | 1.44% | 2.24% | -1.12% | 0.59% | 5.73% | 7.03% | 4.14% | 4.68% | 2.15% | 2.45% | 0.78% | 2.14% | -1.76% | 1.06% | 3.17% | 0.53% | 2.82%
12 | COc1cc(Nc2ncc(-c3ccccc3)o2)cc(OC)c1 | 3.63% | -0.99% | 5.5% | 2.04% | 1.78% | -3.48% | -1.92% | 6.74% | 19.3% | 78.5% | 97.2% | 3.13% | 2.77% | 21.6% | 81.7% | 33.6% | 83.5% | 2.6% | 14.5% | 4.67%
13 | CN1CCN(Cc2ccc(-c3cc4ncnc(Nc5ccc(OCc6cccc(F)c6)c(Cl)c5)c4s3)o2)CC1 | 2.43% and 2.68% | 1.06% and 6.88% | 3.27% and 18.5% | 0.99% and 0.67% | 0.57% and 0.86% | -2.47% and -0.74% | -1.79% and -0.23% | 7.34% and 7.83% | 24% and 24.2% | 3.38% and 6.79% | 11.5% and 12.7% | 3.79% and 5.98% | 5.98% and 4.53% | 2.89% and 2.77% | 2.77% and 5.27% | -1.59% and -3.38% | 2.22% and 1.14% | 4.76% and 7.19% | 22.2% and 27.2% | 3.61% and 4.17%
